Data as given in PubChem BioAssay AID493027 (The Scripps Research Institute Molecular Screening Center, 2011).
Hit rate of the full screen: of about 2,000 compounds, about 45 (2%) were called active.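 The calls were made as follows: active = inhibition above the screen-wide mean inhibition plus 3 SD (cut at about 44% in these data); inactive = the rest.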 What follows is part of a selection rich in actives, with near analogues and random picks from the rest.

biological target: Perilipin-1 (Homo sapiens) + 1-acylglycerol-3-phosphate O-acyltransferase ABHD5 (Homo sapiens) (UniProt O60240+Q8WTS1); test: blockers of ABHD5 binding to perilipin-1 – cell lysate, split luciferase complementation, luminescence, NIH validation set, pilot screen (AID 493027);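 as to inhibition: 0% = DMSO wells with the 100% control not disclosed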; conditions: split G. princeps luciferase complementation, 4 h; at 7.9 µM, stronger effect = higher value
Sequence (O60240 whole entry, looked up): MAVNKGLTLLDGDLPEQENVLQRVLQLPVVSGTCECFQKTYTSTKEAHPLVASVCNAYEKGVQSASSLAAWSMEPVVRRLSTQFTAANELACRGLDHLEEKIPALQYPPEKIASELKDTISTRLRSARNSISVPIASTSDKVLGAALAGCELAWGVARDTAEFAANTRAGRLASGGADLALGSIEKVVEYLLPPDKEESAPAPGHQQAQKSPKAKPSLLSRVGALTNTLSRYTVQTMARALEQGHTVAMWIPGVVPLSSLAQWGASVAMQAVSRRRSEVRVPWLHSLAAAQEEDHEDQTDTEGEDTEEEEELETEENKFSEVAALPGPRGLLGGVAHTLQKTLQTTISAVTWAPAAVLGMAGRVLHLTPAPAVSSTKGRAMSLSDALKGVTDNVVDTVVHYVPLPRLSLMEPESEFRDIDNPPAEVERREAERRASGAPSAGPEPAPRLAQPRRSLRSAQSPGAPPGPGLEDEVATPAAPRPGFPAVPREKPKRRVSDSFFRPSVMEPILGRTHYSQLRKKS
Sequence (Q8WTS1 whole entry, looked up): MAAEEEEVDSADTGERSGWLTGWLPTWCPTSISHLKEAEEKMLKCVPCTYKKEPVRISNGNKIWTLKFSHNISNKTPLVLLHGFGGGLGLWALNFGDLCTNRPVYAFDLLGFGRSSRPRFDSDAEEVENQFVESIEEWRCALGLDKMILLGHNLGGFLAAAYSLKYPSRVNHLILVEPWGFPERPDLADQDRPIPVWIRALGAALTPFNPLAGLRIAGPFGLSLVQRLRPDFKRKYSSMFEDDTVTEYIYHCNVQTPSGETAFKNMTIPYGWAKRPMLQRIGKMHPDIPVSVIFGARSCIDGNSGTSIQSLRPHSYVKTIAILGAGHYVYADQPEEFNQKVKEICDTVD

inhibition, inactive:
CC(=O)N1CCN2C(=O)C1CCCC(=O)c1cc(C(C)C)ccc12 (stereo not drawn) 0.46%
CCOc1ccc2nc(NC(=O)NC3CCCCC3)sc2c1 -5.14%
NS(=O)(=O)c1cc2c(cc1Cl)NC(C1C[C@H]3C=C[C@@H]1C3)NS2(=O)=O (stereo partly drawn) 0.4%
OC(C#CCN1CCCC1)(c1ccccc1)c1cccnc1 (stereo not drawn) 0.07%
CCOC(=O)C1=C(C)NC(C)=C(C(=O)OC)C1c1cccc([N+](=O)[O-])c1 (stereo not drawn) 8.95%
COC(=O)c1cc(C(=O)NCCC(C)C)cc([N+](=O)[O-])c1 -28.2%
O=C(/C=C/c1ccc2c(c1)OCCCO2)c1ccc2ccccc2c1O 17.8%
CC1(C)C(C=C(Cl)Cl)C1C(=O)N1CCN(Cc2ccccc2)CC1 (stereo not drawn) -10.6%
CC(CCc1ccccc1)NC(=O)/C=C/c1ccccc1 (stereo not drawn) 2.76%
CC(=O)CCc1oc2ccccc2c1-c1ccccc1 -1.83%
COc1ccc(Cc2nc(-c3ccc(Br)cc3)no2)cc1 -12%
Cn1cc(/C=C/C(=O)c2ccccc2)c2ccccc21 13.9%
COc1ccc(C2OC(=O)Cc3cc(OC)c(OC)cc32)cc1 (stereo not drawn) -1.64%
COc1cc(C2C(C(C)=O)=C(O)C(=O)N2c2ccc(C)cc2)ccc1O (stereo not drawn) -3.68%
CSCCC(NC(C)=O)C(=O)Oc1ccc2c3c(c(=O)oc2c1)CCCC3 (stereo not drawn) 4.14%
O=C(Nc1ccccc1)OCC1CCCN2CCCCC12 (stereo not drawn) -5.9%
CC(C)(C)C(=O)NC(=S)Nc1sc2c(c1C(N)=O)CCC2 1.49%
CCC1(c2ccccc2)NC(=S)N(c2ccc(C)c(C)c2)N1 (stereo not drawn) -0.55%
O=P(c1ccccc1)(c1ccccc1)c1nc(-c2ccc(Cl)cc2)oc1N1CCOCC1 2.59%
CN=C1c2cc3cc(OC)ccc3n2CCN1C 3.44%
COc1ccc(-c2nc(NC(C)=O)sc2-c2ccc(OC)cc2)cc1 11.4%
CC(=O)Oc1ccc(C(=O)O)cc1OC(C)=O 2.2%
Cc1nc(C(=O)Nc2ccccc2Cl)cc2c1[nH]c1ccccc12 -0.62%
COc1ccc(-c2c(NC(=O)c3ccco3)n(C)c3ccccc3c2=O)cc1 -10.8%
COc1cccc(-n2c(C)c3c(OC)cccc(=O)c3c2C)c1 12%
CCC(C)NCCOc1ccccc1C (stereo not drawn) -6.76%
CCCN1CCC(NC(=O)Nc2ccc(Br)cc2)CC1 -9.54%
COc1cc2cc(C)nc(Cc3cccc4ccccc34)c2cc1OC 16.5%
O=C(Nc1cccc(Oc2c(F)c(F)c(F)c(F)c2F)c1)N1C[C@@H]2C[C@@H](C1)c1cccc(=O)n1C2 9%
CCOC(=O)C1CCCN(Cc2nc(Cc3cccc(F)c3)no2)C1 (stereo not drawn) -4.38%
COc1ccc2oc(=O)c(C(=O)N3CCN(c4ccccc4)CC3)cc2c1 9.05%
COc1cccc(OC2OC3COC(C)(C)OC3C(O)C2NC(C)=O)c1 (stereo not drawn) -10.2%
COc1cccc2cc(-c3ccccc3)c(=O)oc12 -3.48%
COc1cc2c(cc1OC)CN(Cc1ccc(C)s1)CC2 2.36%
COc1ccc(CCN=CC2=C(O)CC(C)(C)CC2=O)cc1 -4.85%
COC(=O)c1ccc2c(c1)C(=O)/C(=C/c1ccc(O)cc1)O2 7.53%
O=C(Cc1ccccc1[N+](=O)[O-])NCCCN1CCOCC1 -7.14%
C[C@H]([C@@H](N)C(=O)N[C@@H](C(=O)O)[C@@H]1O[C@H](n2ccc(=O)[nH]c2=O)[C@@H](O)[C@H]1O)[C@@H](O)c1ccc(O)cn1 8.07%
CC[n+]1ccc2cc(OC)c(OC)cc2c1Cc1ccc(OC)c(OC)c1 -12.6%
O=c1cc(CN2CCN(c3cccc(Cl)c3)CC2)c2cc(O)c(-c3ccccc3)cc2o1 1.13%
COc1cc2c3c(c1)C(C)CC(C)(C)N3C(=O)C2=O (stereo not drawn) 6.69%
COCCCN1C(=O)/C(=C\c2cccs2)C(C(=O)OC)=C1C 3.99%
O=C(NCCN1CCCCC1)c1c(O)c2ccccc2[nH]c1=O -2.32%
Fc1ccc(-n2cc(CNCCc3ccccn3)c(-c3ccccc3Cl)n2)cc1 1.9%
Cc1ccccc1C(=O)NCC(=O)O 0.22%
COc1ccccc1C(=O)c1cc2ccc(O)cc2oc1=O 4.61%
COc1cc(OC)c(C2C(C#N)=C(N)OC3=C2C(=O)CC(C)(C)C3)cc1OC (stereo not drawn) -0.37%
COc1ccc2oc(=O)c(C(=O)Nc3ccccc3-c3ccccc3)cc2c1 -7.96%
COc1cc(/C=C/C(=O)O)cc(S(=O)(=O)NCCCO)c1OC -7.07%
CC1(C)CC(O)(CNCc2ccc3c(c2)OCO3)CCO1 (stereo not drawn) -11.9%
COc1cc2c3c(c1)C1(C(=O)N3C(C)(C)C=C2C)C(C#N)=C(N)Oc2cc(C)oc(=O)c21 (stereo not drawn) -0.82%
COc1ccc(C(=O)COc2ccc(F)cc2)c(O)c1 -7.26%
CC(=O)Nc1ccc(CN2CCN(C3CCCCC3)C(CCO)C2)cc1 (stereo not drawn) -3.02%
COc1ccc(C2C(C#N)=C(N)Oc3cc(C)[nH]c(=O)c32)c(OC)c1OC (stereo not drawn) -14.5%
COc1cccc2c(=O)c3ccccc3oc12 -14.7%
CNS(=O)(=O)c1ccc(C)cc1 -13.4%
O=C1C(Cc2ccccc2)NC(=S)N1c1ccccc1 (stereo not drawn) -13.4%
Cn1c(=S)n(C)c2ccccc21 -7.95%
O=C(O)c1cc2cc(Cl)cc(Cl)c2oc1=O 1.22%
O=C(Cc1ccccc1)NCC(=O)OCC(=O)c1ccccc1Cl -13.7%
COc1cc(OC)cc(C(=O)N[C@@H](CCSC)c2nc3ccccc3[nH]2)c1 2.97%
COc1ccc(CCNC(=O)c2c(O)c3c([nH]c2=O)CCCC3)cc1 3.26%
COc1ccc2[nH]c(C)c(CN3CCC(C)CC3)c(=O)c2c1 -4.96%
CC(=O)/C=C/c1ccc(C)o1 18.2%
Cc1cccc(OCC(=O)Nc2ccc(C(=O)NCC(C)C)cc2)c1 -6.6%
Cc1nc(C)c(C)nc1C -2.64%
COc1ccc(Cc2noc(CN(C)CC3(N4CCOCC4)CCCCC3)n2)cc1OC -1.95%
COc1cc(=O)n(C)c2ccccc12 -0.74%
O=C(O)c1cc(-c2ccccc2)nc2ccccc12 -6.78%
Cn1cc(C2N3CC4(C)CN2CC(C)(C3)C4=O)c2ccccc21 (stereo not drawn) -7.09%
COc1ccc(C(=O)/C=C/c2ccc(OC(=O)c3cc(OC)c(OC)c(OC)c3)cc2)cc1 26.9%
COCCn1c(SCCOc2ccccc2)nc2ccccc2c1=O -7.89%
COc1ccc(-c2nc3c(=O)n(C)c(=O)[nH]c3n2CCc2ccccc2)cc1 -1.13%
CC(=O)N(CCC(Cc1ccccc1)c1ccco1)Cc1ccco1 (stereo not drawn) 40.8%
Oc1[nH]c2ccccc2c1N=Nc1ccccc1 -0.17%
COC(=O)c1cc(COc2ccc3ccc(=O)oc3c2)c(C)o1 -9.09%
O=C(N1CCCCC1)C1(c2ccccc2)CCOCC1 -5.12%
CSCC[C@H](NC(=O)OC(C)(C)C)C(=O)N1CCC(C(=O)N[C@@H](C)C(=O)O)CC1 -2.64%
COc1ccc(C2OC[C@H]3O[C@H](O)[C@H](NC(C)=O)[C@@H](O)[C@@H]3O2)cc1 (stereo partly drawn) -8.14%
CCc1cc2c(=O)c(-c3nc(C)cs3)coc2cc1OC(C)C(=O)NCCO (stereo not drawn) -3.43%
O=Cc1ccc(OC(=O)c2cccnc2)cc1 -5.64%
COc1ccc(CNCCC(c2ccc(F)cc2)c2ccc(OC(C)C)cc2)cc1OC (stereo not drawn) -6.56%

inhibition, active:
O=C(Nc1ccc(Oc2c(F)c(F)c(F)c(F)c2F)cc1)OC1CCN2Cc3ccccc3N=C12 (stereo not drawn) 71.9%
CCOc1cc2c3c(c1)C(C)=CC(C)(C)N3C(=O)C2=O 43.5%
COc1ccc(CN(CCC(c2ccccc2)c2ccc(OC(C)C)cc2)C(=O)CCl)cc1OC (stereo not drawn) 64.4%
COc1ccc(C(=O)/C=C/c2cc(C(=O)O)cc3c2OCOC3)c(O)c1 67.3%
O=C1C=CC(=O)C(C2=C3C(=O)N(CCc4ccccc4)CC(=O)N3CCC2)=C1 68.9%
Cc1ccc(S(=O)(=O)N[C@@H](Cc2ccccc2)C(=O)CCl)cc1 82.3%
COc1ccc(C2=CC(=O)C=CC2=O)cc1 73.7%
CCN1/C(=C/C=C/C=C/c2sc3ccccc3[n+]2CC)Sc2ccccc21 52.7%
CCCCC/C=C\C[C@H](O)/C=C/c1cccc(C[C@H](O)CCCCO)n1 57.6%
COC(=O)C1=C(C)N(Cc2ccco2)C(=O)/C1=C\c1ccc([N+](=O)[O-])cc1 86%
COc1cc(/C=C/C(=O)CC(=O)/C=C/c2ccc(O)c(OC)c2)ccc1O 50.4%
O=C(/C=C/c1ccccc1)/C=C/c1ccccc1 88.9%
COC(=O)C1=C(C)NC(C)=C(C(=O)OC)C1c1ccccc1[N+](=O)[O-]
CC1=CC(=O)c2ccccc2C1=O 44.4%
COc1ccc(/C=C\C(=O)c2c(O)ccc3c(C)cc(=O)oc23)cc1OC 62.7%
CC(C)N1C(=O)/C(=C\c2nc3ccccc3c(=O)[nH]2)c2ccccc21 70.2%
